# Several values for one entry are separate records, joined by “and”; a condition that tells them apart may be missing. Equal values may be shown once. Where a structure was tested more than once in an assay, its records may differ in their call. Activity calls are given as the source filed them.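 How the source made its calls, unless noted: active means inhibition at or above 50% relative to wild type and mutant plate controls; inactive means inhibition below 50%.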
# What was measured:
# [1] = inhibitors of TNFa-induced NFkB p65 translocation, primary screen, imaging, HUVEC, MLSMR starter and 10KST1 sets (AID 438;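 active means inhibition above 20% together with a positive visual image hit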;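 further: compound added about 3h40 before a 20 min TNFalpha stimulation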;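 on inhibition: signal is the nuclear over cytoplasmic p65 intensity ratio per well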); conditions: HUVEC TNFa-induced p65 nuclear translocation; cell count: measured here: nuclei count (cytotoxicity indicator), at 2.08 µM unless noted; inhibition: at 2 µM, stronger effect = higher value unless noted
# [2] = reduction of polyQ htt aggregates in cells – imaging, exon1htt(103Q)mCFP cells, high-content imaging, primary screen (AID 483;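 active means visual image review flags a hit and inhibition of aggregation exceeds 20%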;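 further: compound exposure lasted 3 days before fixation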;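 on nuclei count: percent of the per-plate median nuclei count of sample wells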); conditions: exon1htt(103Q)mCFP cell line, aggregate imaging, at 2 µM; inhibition of aggregation: stronger effect = higher value; nuclei count: measured here: cell count, toxicity
# [3] = endothelial E-selectin expression blockers – imaging, HUVEC, immunofluorescence, MLSMR starter and 10KST1 sets, primary screen (AID 487;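 active means visually confirmed hit in the image check and inhibition above 20%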;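 on inhibition: signal is fraction of cell area covered by stained E-selectin grains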;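 on nuclei count: 100% = median nuclei count of all wells on the same plate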); conditions: HUVEC TNFalpha-induced E-selectin immunofluorescence imaging, at 2 µM; inhibition: stronger effect = higher value; nuclei count: measured here: cell number, toxicity
# [4] = Primary imaging screen for DUSP6 inhibitors that restore phospho-Erk in transfected HeLa cells, chemical complementation (AID 609;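 active means compounds giving at least 50% inhibition in the cell-based MKP-3 phosphatase rescue imaging test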;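 on inhibition: phospho-Erk level distribution per well compared with pooled transfected vehicle control wells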); conditions: HeLa MKP-3 transfected, phospho-Erk imaging KS statistic, at 10 µM
# [5] = molecular target: Dual specificity protein phosphatase 6 (Homo sapiens) (UniProt Q16828); assay: as above; conditions: HeLa MKP-3 transfected, phospho-Erk imaging KS statistic, at 10 µM, stronger effect = higher value
# [6] = molecular target: Voltage-gated potassium channel subunit beta-2 (Rattus norvegicus) (UniProt P62483); assay: inhibitors of rat Kvbeta2 reductase activity – biochemical, NADPH fluorescence, primary screen (AID 622;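 active means fluorescence slope higher than the sample average by over 3 SD, cut at about -0.22 in these data, passing the limit was not always enough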;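 further: slope of raw intensity against log time taken from 70 to 1610 s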); conditions: recombinant KvBeta, 4-cyanobenzaldehyde reduction, at 10 µM, stronger effect = higher value
# [7] = molecular target: Voltage-gated potassium channel subunit beta-2 (Rattus norvegicus) (UniProt P62483); assay: enhancers of rat Kvbeta2 NADPH turnover – biochemical, NADPH fluorescence, primary screen (AID 623;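 active means NADPH fluorescence slope more negative than the mean of all samples by about 3 SD, 99.7% confidence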;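 further: fluorescence intensity change per second fitted from 20 to 320 s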); conditions: Recombinant KvBeta, NADPH fluorescence decrease slope, 10 min; at 10 µM; stronger effect = lower value
# [8] = molecular target: Alpha-2C adrenergic receptor (Homo sapiens) (UniProt P18825); assay: compounds altering alpha2C-coupled GIRK flux – cell-based, HEK293 alpha2C/GIRK1/2, thallium flux, primary screen (AID 624;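 active means fluorescence slope after compound addition differing from the mean of all screened samples at 99.7% confidence, in either direction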;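 further: slope of fluorescence ratio to pre-addition baseline per second over 15 to 24 s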); conditions: thallium flux BTC fluorescence, at 10 µM, actives lie on both sides
# [9] = inhibitors of larval lipid processing in zebrafish, primary screen, whole organism, PED6 fluorescence, gall bladder and intestine (AID 686;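 active means a full or partial loss of lipid-probe fluorescence in the fish gall bladder, intestine or both, judged by eye; inactive means no fluorescence loss, or compound toxic to the fish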;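 further: larvae 5 to 7 days old with five fish per well; signal comes from phospholipase A2 cleavage of quenched PED6 carried via bile; overnight exposure to compound and PED6 before scoring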); conditions: Zebrafish larvae PED6 lipid processing, fluorescence scoring
# [10] = loss of swimming-algae plug formation – whole organism, Chlamydomonas reinhardtii, WT vs cilia-less mutant, absorbance, 96-well, primary screen (AID 463189); conditions: Chlamydomonas reinhardtii gravitaxis, OD600 absorbance, 2 days; at 10 µM; stronger effect = higher value;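 further: 0% = wild type cc124 cells in DMSO and 100% = ciliumless bld1 mutant cells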
# [11] = blockers of RIG-like receptor reporter activation – cell-based, Sendai virus stimulus, luciferase, 10K MLSCN set, TLR/RLR signaling modifier project, primary screen (AID 602276;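 active means inhibition at or above 50% at 10 µM; inactive means inhibition below 50%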;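 further: firefly luciferase from ISG56 promoter only with Renilla not read in this screen; 0% = Sendai virus plus DMSO and 100% = medium plus DMSO without virus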); conditions: HEK293 RL24 IRF3 luciferase reporter, at 10 µM, stronger effect = higher value
# [12] = TLR3 IRF3 reporter activation blockers – cell-based, poly I:C stimulus, luciferase, 10K MLSCN set, primary screen (AID 602277;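 active means inhibition of the reporter signal at or above 50%; inactive means inhibition below 50%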); conditions: HEK293-TLR3 RL24 IRF3 luciferase reporter, at 10 µM, stronger effect = higher value
# [13] = measured here: cell density z-score
# [14] = measured here: nuclear c-Myc green intensity z-score
# [15] = measured here: nuclear pErk red intensity z-score, stronger effect = higher value
# Voltage-gated potassium channel subunit beta-2 (Rattus norvegicus), sequence (P62483 whole entry, looked up): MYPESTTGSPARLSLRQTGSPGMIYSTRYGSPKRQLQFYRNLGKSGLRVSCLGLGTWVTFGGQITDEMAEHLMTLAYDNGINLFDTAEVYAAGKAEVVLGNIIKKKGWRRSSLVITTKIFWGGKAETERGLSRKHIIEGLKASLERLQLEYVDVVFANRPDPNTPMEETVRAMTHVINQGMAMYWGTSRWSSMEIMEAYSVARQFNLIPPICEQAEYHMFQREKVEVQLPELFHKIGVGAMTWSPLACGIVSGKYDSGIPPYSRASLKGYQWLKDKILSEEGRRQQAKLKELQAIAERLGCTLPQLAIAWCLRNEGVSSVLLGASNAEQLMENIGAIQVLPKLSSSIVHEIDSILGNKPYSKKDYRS
# Dual specificity protein phosphatase 6 (Homo sapiens), sequence (Q16828 whole entry, looked up): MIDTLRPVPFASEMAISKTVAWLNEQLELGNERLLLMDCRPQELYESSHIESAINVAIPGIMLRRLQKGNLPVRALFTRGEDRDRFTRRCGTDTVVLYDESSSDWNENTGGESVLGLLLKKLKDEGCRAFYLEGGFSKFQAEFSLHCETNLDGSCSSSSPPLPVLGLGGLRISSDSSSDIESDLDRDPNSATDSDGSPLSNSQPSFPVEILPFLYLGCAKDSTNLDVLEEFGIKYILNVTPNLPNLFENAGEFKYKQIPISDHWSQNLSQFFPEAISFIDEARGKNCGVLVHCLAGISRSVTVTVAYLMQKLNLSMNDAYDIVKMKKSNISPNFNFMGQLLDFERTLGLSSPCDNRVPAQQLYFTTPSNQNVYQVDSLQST
# Alpha-2C adrenergic receptor (Homo sapiens), sequence (P18825 whole entry, looked up): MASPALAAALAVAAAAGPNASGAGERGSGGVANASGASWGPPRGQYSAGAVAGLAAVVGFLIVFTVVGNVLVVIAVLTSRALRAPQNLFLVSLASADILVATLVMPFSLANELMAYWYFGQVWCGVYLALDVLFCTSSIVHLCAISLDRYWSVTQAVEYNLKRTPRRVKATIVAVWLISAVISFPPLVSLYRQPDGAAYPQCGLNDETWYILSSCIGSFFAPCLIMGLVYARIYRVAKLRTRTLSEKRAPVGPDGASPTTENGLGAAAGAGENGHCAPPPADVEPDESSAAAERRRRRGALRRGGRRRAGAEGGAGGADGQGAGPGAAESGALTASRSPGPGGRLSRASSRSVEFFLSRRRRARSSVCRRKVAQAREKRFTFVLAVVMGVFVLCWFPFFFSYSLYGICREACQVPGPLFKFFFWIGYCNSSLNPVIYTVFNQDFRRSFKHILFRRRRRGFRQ
structure (smiles),measurement,setting,value
CNCCc1c[nH]c2ccccc12,cell count,[1],615
same,inhibition,[1],-10.3% (inactive)
same,inhibition of aggregation,[2],3.8% (inactive)
same,nuclei count,[2],103%
same,inhibition,[3],-70.6% (inactive)
same,nuclei count,[3],127%
same,z-score,[4]; [13],-0.539
same,z-score,[4]; [14],-0.571
same,z-score,[4]; [15],-0.457
same,inhibition,[5],-6.41% (inactive)
same,fluorescence slope,[6],-0.506 (inactive)
same,NADPH fluorescence slope,[7],2.2e-05 (inactive)
same,slope,[8],0.00539 (inactive)
same,outcome,[9],inactive
same,inhibition,[10],1.04% (inactive)
same,inhibition,[11],25.5% (inactive)
same,inhibition,[12],49.1% (inactive)
CC(NC(C)(C)C)C(=O)c1cccc(Cl)c1 (stereo not given),cell count,[1],651
same,inhibition,[1],-1.3% (inactive)
same,inhibition of aggregation,[2],4% (inactive)
same,nuclei count,[2],102%
same,inhibition,[3],-75.7% (inactive)
same,nuclei count,[3],132%
same,z-score,[4]; [13],-0.59
same,z-score,[4]; [14],0.546
same,z-score,[4]; [15],-0.888
same,inhibition,[5],12.4% (inactive)
same,fluorescence slope,[6],-0.447 (inactive)
same,NADPH fluorescence slope,[7],-3.7e-05 (inactive)
same,slope,[8],0.00462 (inactive)
same,outcome,[9],inactive
same,inhibition,[10],-4.32% (inactive) and 13.4% (inactive)
same,inhibition,[11],11.7% (inactive)
same,inhibition,[12],29.6% (inactive)
Cc1c2ccncc2c(C)c2c1[nH]c1ccccc12,cell count,[1],493
same,inhibition,[1],-11.8% (inactive)
same,inhibition of aggregation,[2],-178% (inactive)
same,nuclei count,[2],27.6%
same,inhibition,[3],-23% (inactive)
same,nuclei count,[3],100%
same,z-score,[4]; [13],-0.124
same,z-score,[4]; [14],0.964
same,z-score,[4]; [15],-1.2
same,inhibition,[5],38.9% (inactive)
same,fluorescence slope,[6],-0.464 (inactive)
same,NADPH fluorescence slope,[7],-5.8e-09 (inactive)
same,slope,[8],0.0129 (active)
same,inhibition,[10],11% (inactive) and 108% (active)
same,inhibition,[11],12.8% (inactive)
same,inhibition,[12],91.8% (active)
O=c1[nH]c(=O)n(CCc2ccccc2)c(O)c1C=NCCN1CCNCC1,cell count,[1],554
same,inhibition,[1],-4% (inactive)
same,inhibition of aggregation,[2],-1.9% (inactive)
same,nuclei count,[2],109%
same,inhibition,[3],-30.7% (inactive)
same,nuclei count,[3],123%
same,z-score,[4]; [13],-0.452
same,z-score,[4]; [14],-0.273
same,z-score,[4]; [15],-0.327
same,inhibition,[5],-3.5% (inactive)
same,fluorescence slope,[6],-0.348 (inactive)
same,NADPH fluorescence slope,[7],2e-05 (inactive)
same,slope,[8],0.0061 (inactive)
same,outcome,[9],inactive
same,inhibition,[10],-4.22% (inactive)
same,inhibition,[11],18.3% (inactive)
same,inhibition,[12],21.6% (inactive)
CC(C)[C@H]1C(=O)N2CCC[C@H]2[C@]2(O)O[C@](NC(=O)[C@@H]3C=C4c5cccc6[nH]cc(c56)C[C@H]4N(C)C3)(C(C)C)C(=O)N12,cell count,[1],501
same,inhibition,[1],1.6% (inactive)
same,inhibition of aggregation,[2],-14% (inactive)
same,nuclei count,[2],110%
same,inhibition,[3],-84.6% (inactive)
same,nuclei count,[3],122%
same,z-score,[4]; [13],-1.33
same,z-score,[4]; [14],-1
same,z-score,[4]; [15],0.393
same,inhibition,[5],3.59% (inactive)
same,fluorescence slope,[6],-0.451 (inactive)
same,NADPH fluorescence slope,[7],-1.8e-05 (inactive)
same,slope,[8],0.0044 (inactive)
same,inhibition,[10],13.5% (inactive)
same,inhibition,[11],10.2% (inactive)
same,inhibition,[12],18.2% (inactive)
C[C@@]1(CO)[C@H](O)CC[C@@]2(C)[C@H]1CC[C@H]1C[C@@H]3C[C@@]12CC[C@]3(O)CO,cell count,[1],629
same,inhibition,[1],-4.1% (inactive)
same,inhibition of aggregation,[2],-9.1% (inactive)
same,nuclei count,[2],9.1%
same,inhibition,[3],-34.7% (inactive)
same,nuclei count,[3],113%
same,z-score,[4]; [13],0.71
same,z-score,[4]; [14],-0.0811
same,z-score,[4]; [15],-0.673
same,inhibition,[5],1.48% (inactive)
same,fluorescence slope,[6],-0.469 (inactive)
same,NADPH fluorescence slope,[7],-5.6e-05 (inactive)
same,slope,[8],0.00555 (inactive)
same,outcome,[9],inactive
same,inhibition,[10],-7.52% (inactive)
same,inhibition,[11],-34.2% (inactive)
same,inhibition,[12],49.2% (inactive)
c1ccc2c3c([nH]c2c1)CNCC3,cell count,[1],485
same,inhibition,[1],-1.2% (inactive)
same,inhibition of aggregation,[2],3.2% (inactive)
same,nuclei count,[2],92.7%
same,inhibition,[3],-84.5% (inactive)
same,nuclei count,[3],114%
same,z-score,[4]; [13],0.136
same,z-score,[4]; [14],-0.573
same,z-score,[4]; [15],-0.521
same,inhibition,[5],23.4% (inactive)
same,fluorescence slope,[6],-0.459 (inactive)
same,NADPH fluorescence slope,[7],-6.4e-05 (inactive)
same,slope,[8],0.00455 (inactive)
same,inhibition,[10],24.5% (inactive)
same,inhibition,[11],4.35% (inactive)
same,inhibition,[12],51.6% (active)
O=c1[nH]c(=O)n(Cc2ccco2)c(O)c1C=NCCCn1ccnc1,cell count,[1],506
same,inhibition,[1],-1.7% (inactive)
same,inhibition of aggregation,[2],4.4% (inactive)
same,nuclei count,[2],89.9%
same,inhibition,[3],-104% (inactive)
same,nuclei count,[3],123%
same,z-score,[4]; [13],0.638
same,z-score,[4]; [14],-0.867
same,z-score,[4]; [15],0.884
same,inhibition,[5],-0.584% (inactive)
same,fluorescence slope,[6],-0.334 (inactive)
same,NADPH fluorescence slope,[7],-2.4e-05 (inactive)
same,slope,[8],0.00606 (inactive)
same,outcome,[9],inactive
same,inhibition,[10],14.1% (inactive)
same,inhibition,[11],8.16% (inactive)
same,inhibition,[12],21.1% (inactive)
Clc1ccc(COC(Cn2ccnc2)c2ccc(Cl)cc2Cl)cc1 (stereo not given),cell count,[1],571
same,inhibition,[1],"-2% [at 2 µM, stronger effect = higher value, 0% TNFa-plus-vehicle, 100% no-TNFa wells] (inactive)"
same,inhibition of aggregation,[2],-19.8% (inactive)
same,nuclei count,[2],61.4%
same,inhibition,[3],-14.8% (inactive)
same,nuclei count,[3],106%
same,z-score,"[4]; measured here: cell density z-score, cells stimulated with TPA for 15 min",0.542
same,z-score,"[4]; measured here: nuclear c-Myc green intensity z-score, cells stimulated with TPA for 15 min",1.67
same,z-score,"[4]; measured here: nuclear pErk red intensity z-score, stronger effect = higher value, cells stimulated with TPA for 15 min",-0.914
same,inhibition,[5],13.3% [cells stimulated with TPA for 15 min] (inactive)
same,fluorescence slope,[6],-0.51 (inactive)
same,NADPH fluorescence slope,[7],4.6e-06 (inactive)
same,slope,[8],0.00388 (inactive)
same,outcome,[9],inactive; toxic [screened at 20 µM (by protocol)]
same,inhibition,[10],41.7% (inactive)
same,inhibition,[11],22.8% (inactive)
same,inhibition,[12],32.2% (inactive)
O=c1[nH]c2ccccc2n1C1CCN(CCCC(c2ccc(F)cc2)c2ccc(F)cc2)CC1,cell count,[1],544
same,inhibition,[1],-2.2% (inactive)
same,inhibition,[3],-26.6% (inactive)
same,nuclei count,[3],108%
same,z-score,[4]; [13],-0.698
same,z-score,[4]; [14],0.151
same,z-score,[4]; [15],-0.248
same,inhibition,[5],5.42% (inactive)
same,fluorescence slope,[6],-0.556 (inactive)
same,NADPH fluorescence slope,[7],-6.4e-05 (inactive)
same,slope,[8],0.00493 (inactive)
same,outcome,[9],inactive
same,inhibition,[10],-5.72% (inactive) and -16.1% (inactive)
same,inhibition,[11],18.5% (inactive)
same,inhibition,[12],10.5% (inactive)

# — PubChem BioAssay
